The values below come from PubChem BioAssay (NCI).

Test systems include NCI-H23 lung; NCI-H226 lung; NCI-H322M lung; HOP-62 NSCLC; NCI-H460 lung; HOP-92 NSCLC; NCI-H522 lung; A549/ATCC NSCLC; 786-0 renal; COLO 205 colon; DU-145 prostate; K-562 leukemia; MALME-3M melanoma; MDA-MB-231 breast; RXF 393 renal; SF-268 CNS; SF-295 CNS; SF-539 CNS; M14 melanoma.
What all share (experiment): NCI-60 one-dose screen, 48 h (100 = growth as untreated, 0 = no growth, -100 = all killed)
Common to all, as to settings: 10 µM unless noted

This is part of a sample that, as a whole, favours compounds with a hit. Of some 83,000 tested, about 20% had one in any assay.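 Each cell line was grown in a 96-well plate and treated with one concentration of compound for 48 hours. Values below 10 were considered active.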 Values without a mark were called inactive. The source made the active and inactive calls.

As to `N#Cc1cnc2cc(OC[C@@H](O)CO)c(NC(=O)C3CCCC3)cc2c1Nc1ccc(OCc2cccc(F)c2)c(Cl)c1`, the growth was 13.6% with NCI-H23 lung; 38.5% in the test on NCI-H226 lung; 35.7% with NCI-H322M lung; -51.9% (active) in the test with HOP-62 NSCLC; 0.536% (active) in the test on NCI-H460 lung; -37.2% (active) in the test on HOP-92 NSCLC. In addition, the growth was -58.5% (active) in the test on NCI-H522 lung; 47.9% in the test with A549/ATCC NSCLC; 43.6% in the test on 786-0 renal; 49.6% in the test with COLO 205 colon; -90.8% (active) in the test on DU-145 prostate; 0.239% (active) with K-562 leukemia. In addition, the growth was -48.8% (active) in the test with MALME-3M melanoma; -58.5% (active) in the test on MDA-MB-231 breast; -62.6% (active) in the test with RXF 393 renal; 23.1% in the test on SF-268 CNS; 1.06% (active) in the test on SF-295 CNS; -32.5% (active) in the test on SF-539 CNS. In the test with M14 melanoma, the growth is -53% (active).

With `Nc1c(C(=O)Nc2c(Cl)cccc2Cl)sc2nc3c(cc12)CCCC3`, the growth was 84.1% with NCI-H23 lung; 91.4% in the test on NCI-H226 lung; 94% with NCI-H322M lung; 50.1% in the test on HOP-62 NSCLC; 66.4% with NCI-H460 lung; 89.2% in the test with HOP-92 NSCLC. Further, the growth in the test on NCI-H522 lung is 62.8%; with A549/ATCC NSCLC, 66.5%; in the test on 786-0 renal, 103%; in the test with COLO 205 colon, 70.3%; with DU-145 prostate it was 88.4%; in the test with K-562 leukemia, 14.8%. Moreover, the growth in the test on MALME-3M melanoma is 59.2%; in the test with MDA-MB-231 breast it was 82.5%; in the test with RXF 393 renal, 87.9%; in the test on SF-268 CNS, 80.9%; in the test with SF-295 CNS, 75.8%; in the test on SF-539 CNS, 75.8%. For the same molecule, in the test on M14 melanoma, the growth is 46.6%.

As to `COc1ccc(-c2cc(-c3c(C)oc4cc5occc5c(OC)c4c3=O)nc(N)c2C#N)cc1OC`, the growth was 73.4% in the test on NCI-H23 lung; 66.2% in the test with NCI-H226 lung; 81.2% in the test with NCI-H322M lung; 50.3% in the test on HOP-62 NSCLC; 32.4% in the test on NCI-H460 lung; 10.6% with HOP-92 NSCLC. Also, the growth in the test with NCI-H522 lung is 47.1%; in the test with A549/ATCC NSCLC, 57.2%; in the test on 786-0 renal it was 83.1%; in the test on COLO 205 colon it was 68.1%; in the test on DU-145 prostate, 81.9%; in the test on K-562 leukemia it was 32%. In addition, the growth in the test with MALME-3M melanoma was 86.4%; in the test with MDA-MB-231 breast it was 64.4%; with RXF 393 renal, 61.6%; with SF-268 CNS, 65.1%; in the test with SF-295 CNS, 52.1%; in the test on SF-539 CNS, 64.2%. In addition, in the test with M14 melanoma, the growth is 72.2%.

Turning to `Cn1c(=O)c2c(ncn2CC(=O)Nc2ccc(S(N)(=O)=O)cc2)n(C)c1=O`, the growth in the test on NCI-H23 lung was 104%; in the test on NCI-H226 lung it was 105%; with NCI-H322M lung, 107%; with HOP-62 NSCLC, 94.8%; with NCI-H460 lung it was 108%; in the test with HOP-92 NSCLC it was 90.1%. In addition, the growth in the test on NCI-H522 lung is 86.7%; in the test with A549/ATCC NSCLC, 88.3%; in the test on 786-0 renal, 94.9%; with COLO 205 colon it was 105%; with DU-145 prostate, 107%; with K-562 leukemia, 97.4%. Moreover, the growth in the test with MALME-3M melanoma was 118%; in the test with MDA-MB-231 breast, 105%; in the test with RXF 393 renal, 106%; in the test with SF-268 CNS, 101%; in the test on SF-295 CNS, 103%; with SF-539 CNS it was 96.3%. In addition, in the test with M14 melanoma, the growth was 97.1%.

As to `CCc1cccc(CC)c1NC(=O)c1sc2nc3c(cc2c1N)CCCC3`, the growth in the test on NCI-H23 lung was 87%; in the test with NCI-H226 lung, 83.2%; in the test with NCI-H322M lung, 92.8%; in the test on HOP-62 NSCLC, 50.5%; in the test on NCI-H460 lung, 91.1%; in the test on HOP-92 NSCLC, 51.2%. The growth in the test with NCI-H522 lung was 41.9%; in the test on A549/ATCC NSCLC, 69.7%; in the test on 786-0 renal, 87.8%; in the test on COLO 205 colon, 105%; in the test on DU-145 prostate, 98.6%; with K-562 leukemia, 26.6%. The growth is 54.3% in the test with MALME-3M melanoma; 79.5% in the test on MDA-MB-231 breast; 81.6% with RXF 393 renal; 82.6% with SF-268 CNS; 45.7% in the test with SF-295 CNS; 74.5% in the test on SF-539 CNS. The growth in the test on M14 melanoma is 52%.

For `O=S(=O)(NCCNc1cc(-c2cn(-c3ccccc3)nc2-c2cccc(O)c2)ccn1)c1ccc(Cl)cc1`, the growth in the test with NCI-H23 lung was 36.6%; in the test on NCI-H226 lung, 45.9%; in the test with NCI-H322M lung, 56.8%; in the test on HOP-62 NSCLC, 51.4%; with NCI-H460 lung it was 26.3%; in the test on HOP-92 NSCLC, 33.8%. The growth is 32.3% in the test on NCI-H522 lung; 31.1% in the test on A549/ATCC NSCLC; 12% in the test on 786-0 renal; -48% (active) in the test on COLO 205 colon; 62.8% in the test on DU-145 prostate; 2.13% (active) with K-562 leukemia. The growth with MALME-3M melanoma was 34.5%; in the test on MDA-MB-231 breast, -2.86% (active); with RXF 393 renal, 38%; in the test on SF-268 CNS, 40.2%; in the test on SF-295 CNS it was 13.3%; with SF-539 CNS, 61.8%. In addition, in the test with M14 melanoma, the growth was 23.5%.

With `CC/C(=N/NC(N)=O)c1ccccc1`, the growth in the test on NCI-H23 lung was 98.6%; with NCI-H226 lung, 97.8%; in the test on NCI-H322M lung, 102%; in the test on HOP-62 NSCLC, 107%; in the test on NCI-H460 lung, 108%; in the test with HOP-92 NSCLC, 103%. Besides, the growth was 99.5% in the test with NCI-H522 lung; 96.4% in the test with A549/ATCC NSCLC; 98.5% in the test with 786-0 renal; 119% in the test with COLO 205 colon; 108% in the test on DU-145 prostate; 101% with K-562 leukemia. The growth in the test on MALME-3M melanoma was 105%; in the test with MDA-MB-231 breast, 102%; with RXF 393 renal, 108%; in the test with SF-268 CNS it was 107%; in the test on SF-295 CNS it was 89.8%; in the test on SF-539 CNS, 95.1%. For the same molecule, the growth in the test with M14 melanoma was 106%.

In the case of `O=C1CCN2C(=O)Nc3ccccc3C2C1` (configuration not stated), the growth in the test on NCI-H23 lung is 101%; in the test on NCI-H226 lung, 104%; in the test on NCI-H322M lung it was 95.8%; with HOP-62 NSCLC, 109%; in the test with NCI-H460 lung, 100%; with HOP-92 NSCLC, 96.7%. The growth was 100% in the test on NCI-H522 lung; 101% in the test with A549/ATCC NSCLC; 99.3% in the test on 786-0 renal; 107% with COLO 205 colon; 112% in the test with DU-145 prostate; 101% in the test with K-562 leukemia. The growth was 87.4% in the test on MALME-3M melanoma; 93.5% in the test on MDA-MB-231 breast; 112% in the test with RXF 393 renal; 110% with SF-268 CNS; 97.5% in the test on SF-295 CNS; 95.5% in the test with SF-539 CNS. The growth with M14 melanoma is 86.3%.
